# Compound activity: PubChem BioAssay, National Center for Advancing Translational Sciences (NCATS)
# Most compounds without a hit are left out; they make up all but 1.5% or so of the library.
# GALK inhibitor: galactokinase (human) inhibition; P51570; Purified GALK, Kinase-Glo residual ATP luminescence; Potency, µM (highest dose often 57.5 µM), for the others: at the top dose activity change, negative = inhibition, actives largely listed as inhibitors; 270,000 tested, 0.007% active; AID 1868; further: potency means the concentration at half of the fitted maximal effect
#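 Compounds were pin-transferred into ATP buffer (35 uM final), then GALK plus galactose (5 nM, 100 uM final) was added. After 1 h at room temperature, Kinase-Glo Plus was added and luminescence read after 10 min.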
# rTrxR1 inhibitor: blocks rat thioredoxin reductase 1; recombinant rTrxR1, NADPH fluorescence consumption, selenite substrate; 390,000 tested, 1% active; Potency, µM (top dose mostly 114 µM), for inactives: top-dose activity change, negative = inhibition, actives largely listed as inhibitors; further: potency means the concentration at half of the fitted maximal effect; nearly all actives have a fitted effect of over 65% in size
# Target sequence (O89049 whole entry, looked up): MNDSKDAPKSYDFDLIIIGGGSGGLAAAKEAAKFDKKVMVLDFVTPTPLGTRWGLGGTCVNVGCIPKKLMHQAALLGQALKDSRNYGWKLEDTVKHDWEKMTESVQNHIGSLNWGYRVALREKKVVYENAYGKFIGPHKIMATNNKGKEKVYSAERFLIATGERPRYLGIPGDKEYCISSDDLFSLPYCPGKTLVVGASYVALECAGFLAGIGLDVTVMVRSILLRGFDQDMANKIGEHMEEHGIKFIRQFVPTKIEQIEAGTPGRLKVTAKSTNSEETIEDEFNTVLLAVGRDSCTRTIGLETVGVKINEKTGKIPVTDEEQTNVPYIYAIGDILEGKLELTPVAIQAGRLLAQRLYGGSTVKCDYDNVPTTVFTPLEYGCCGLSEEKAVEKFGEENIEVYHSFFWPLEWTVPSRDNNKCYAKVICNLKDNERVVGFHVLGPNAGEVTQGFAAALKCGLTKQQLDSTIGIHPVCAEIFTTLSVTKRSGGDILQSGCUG
#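 Rat TrxR1 (90 nM in the dispensed reagent) was pre-reduced with 400 uM NADPH for 5 min at room temperature, then incubated with compound for 15 min. After 400 uM selenite was added, NADPH fluorescence (Ex 340/Em 450 nm) was followed for 8 min.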
# Coupling enz: inhibits coupling enzyme system, counter-screen for aldolase hits; coupling enzyme system counterscreen, AmpLite Red fluorescence; activity change, negative = inhibition, % at 58.2 µM, hits read low; AID 2472; 290,000 tested, 0.67% active; in the data active means activity change below about -30%
#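 Final compound at 57.5 uM, incubated 10 min at RT with coupling enzyme reagent (glyceraldehyde-3-phosphate), then 20 min with substrate and AmpLite Red detection. Fluorescence read at 525/598 nm; tests interference with the coupling assay, not aldolase inhibition.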
# USP1 inh: blocks the human USP1/UAF1 deubiquitinase complex; O94782; recombinant USP1/UAF1, Ub-Rhodamine cleavage fluorescence; Potency, µM (top dose mostly 57.1 µM), for the others: at the highest dose activity change, negative = inhibition, hits mostly inhibitors; 390,000 tested, 0.23% active; AID 743255; further: potency means the concentration at half of the fitted maximal effect; nearly all actives have a fitted effect of over 60% in size
#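 High-throughput fluorogenic screen: 1nM USP1/UAF1 complex, Ub-Rho substrate 150nM final, 50mM HEPES pH 7.8 with 0.5mM EDTA, 0.1 mg/ml BSA, 1mM TCEP and 0.01% Tween-20.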
# TrxR1 substrate: substrates of rat thioredoxin reductase 1; O89049; purified TrxR1 substrate turnover, NADPH consumption readout; Potency, µM (doses to about 114 µM), for inactives: top-dose activity change, negative = substrate turnover; 390,000 tested, 0.01% active; AID 588456; further: potency means the concentration at half of the fitted maximal effect; nearly all actives have a fitted effect of over 50% in size
#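 Rat TrxR1, dispensed at 90 nM, was prereduced with 400 uM NADPH (final) for 5 min at ~22 deg C, then incubated with compound 15 min before 400 uM selenite. A first-read NADPH fluorescence drop versus no-compound background flagged substrates.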
# An asterisk follows results filed as active; ? = inconclusive; . = no result given; [ ] = remark or other dose. Unless noted, the call rests on the fitted dose curve; in most records, active means well fitted curve in the direction sought with a large enough effect; inconclusive means small, poorly fitted or top-dose-only effect, or another doubt; inactive means no such curve, though single readings can be large; an effect the other way counts as inactive or inconclusive. On the % scale 0 is the no-effect control and ±100 the full control effect.
SMILES,GALK inhibitor,rTrxR1 inhibitor,Coupling enz,USP1 inh,TrxR1 substrate
COc1ccc(NC(=O)CCC(=O)c2cccs2)cc1Cl,-1%,26%,0,-22%,7%
CC(=O)c1ccc(NC(=O)CSc2nnc(-c3ccco3)c(-c3ccco3)n2)cc1,4%,7.1µM*,-13,?,-3%[57.1 µM]
O=c1c(-c2ccc(F)cc2)nc2cnc(N3CCNCC3)nc2n1Cc1ccc(F)cc1,.,.,2,.,.
CCCCn1c(=O)[nH]c(=O)c2c1nc(CN1C(=O)c3ccccc3S1(=O)=O)n2CCC,5%,30%[57.1 µM],0,-6%,15%[57.1 µM]
NC(N)=Nc1ccc(/C=C2\C=Cc3ccccc32)cc1,.,14%[0.0914 µM],.,.,-2%
CC(C)(C)n1ncc2c(=O)n(Cc3cccc(Oc4ccccc4)c3)cnc21,.,2%,.,.,-4%
Cc1ccccc1NC1=C/C(=N\S(=O)(=O)c2cccs2)c2ccccc2C1=O,-6%,-30%,-46*,2.2µM*,-9%
C=CC1=C2C=C(C3CC3)N(CCN3CCOCC3)C=C2C(=O)C(C)(OC(=O)c2ccco2)C1=O (stereo not given),.,.,-22,.,.
CCN(CC)CCNC(=O)c1ccc(NC(=O)c2cc(-c3ccco3)nc3ccccc23)cc1,7%,?,.,-10%,21%
Cc1cc(/C=C/c2c(C)cnc3ccccc23)ccc1N(C)C,.,-10%,.,.,1%
Cc1cc(C(=O)Nc2ccc(S(=O)(=O)Nc3onc(C)c3C)cc2)c(C)o1,-2%,?,8,-12%,-4%
CN(C)c1ccc(/C=C/c2ccnc3c(N)cccc23)cc1,.,-10%,.,.,-4%[0.0914 µM]
CCNC(=O)Oc1ccc[nH]c1=O,7%,1%[2.29 µM],-63*,-15%,1%[57.1 µM]
O=C(Oc1ccc([N+](=O)[O-])cc1)c1cncc(Br)c1,1%,18µM*,5,-9%,4%
O=C1[C@H](Cc2ccccc2)NC/C=C\C[C@H](c2ccc(Cl)cc2)N1Cc1ccc(Cl)cc1,.,-14%,.,.,-11%
O=C(CSc1ccc(-c2nc3ccccc3[nH]2)cn1)N1CCN(C(=O)c2ccco2)CC1,3%,1.4µM*,-1,-16%,37%
CCOc1ccc(NC(=O)c2nc(S(=O)(=O)Cc3ccccc3C)ncc2Cl)cc1,.,14µM*,.,.,-3%
CCSC[C@H](NC(=O)[C@H](C)N)C(=O)N[C@@H](CC(=O)O)C(=O)N[C@H](C(=O)N[C@@H](C)C(=O)N[C@H](C(=O)N[C@@H](CSCC)C(=O)N[C@H](C(=O)N[C@H](C(=O)N[C@@H](Cc1cnc[nH]1)C(=O)N[C@@H](CCCNC(=N)N)C(=O)N[C@@H](CC(C)C)C(=O)N[C@@H](C)C(=O)NCC(=O)N[C@@H](CC(C)C)C(=O)N[C@@H](CC(C)C)C(=O)N[C@@H](CO)C(=O)N[C@@H](CCCNC(=N)N)C(=O)N[C@@H](CO)C(=O)NCC(=O)NCC(=O)N[C@H](C(=O)N[C@H](C(=O)N[C@@H](CCCCN)C(=O)N[C@@H](CC(N)=O)C(=O)N[C@@H](CC(N)=O)C(=O)N[C@@H](Cc1ccccc1)C(=O)N[C@H](C(=O)N1CCC[C@H]1C(=O)N[C@H](C(=O)N[C@@H](CC(N)=O)C(=O)N[C@H](C(=O)NCC(=O)N[C@@H](CO)C(=O)N[C@@H](CCCCN)C(=O)N[C@@H](C)C(=O)N[C@@H](Cc1ccccc1)C(N)=O)C(C)C)[C@@H](C)O)C(C)C)C(C)C)C(C)C)[C@@H](C)O)C(C)C)[C@@H](C)O)[C@@H](C)O,.,.,-13,.,.
COC(=O)Oc1nsnc1N1CCOCC1,-1%,2%,-1,2%,3%
Cc1ccc(/C=C/C(=O)Nc2ncc(C)s2)o1,1%,40µM*,-11,-3%,5%
CCN(CC)c1ccc(/C=C2\C(=O)c3ccc(C(=O)O)cc3C2=O)cc1,0%,?,0,14µM*,-16%
Cc1ccc(C(=O)O)cc1NC(=S)NC(=O)c1ccc(-c2ccccc2)cc1,-1%,40µM*,4,-10%,1%
COc1ccc(CC(=O)n2[nH]c(=O)ccc2=O)cc1OC,-1%,3.5µM*,4,-9%,11%[57.1 µM]
COc1cc(NC2CCCCC2O)c2nc(-c3ccc(Cl)cc3)ccc2c1 (stereo not given),4%,4%,-31*,-26%,2%
CC(=O)N1CCN(C2=Nc3cccc4cccc2c34)CC1,0%,5%,-47*,-23%,6%
SMILES,GALK inhibitor,rTrxR1 inhibitor,Coupling enz,USP1 inh,TrxR1 substrate
Cc1ccccc1OCC(=O)NCC(C)NC(=O)COc1ccccc1C (stereo not given),.,-33%,.,.,-17%
COC(=O)CCCC1=CC2=CC(=O)C(C)(OC(=O)c3cccs3)C(=O)C2=CN1CCCOC(C)C (stereo not given),-1%,-13%,-31*,?,-9%
O=C(NC1CCCC1)c1cnn2c1NC(=C1CC1)C=C2C(F)F,.,9%,.,.,4%
CN(C)/C=C1\C=Cc2ccccc21,.,2.2µM*,.,.,-5%
Cc1ccccc1S(=O)(=O)N1CCN(c2nc(-c3cccs3)nc3ccccc23)CC1,.,5%,.,.,-1%
COc1ccc(-c2nn3c(-c4cc(-c5ccccc5)n[nH]4)nnc3s2)cc1OC,.,0%,.,.,-4%
CC1(C)C=C2C(=NN(c3ccccc3)C(N)=C2C#N)CO1,?,0%,-62*,4.5µM*,-21%
O=C(CSc1nnc(-c2ccco2)c(-c2ccco2)n1)c1ccccc1,-2%,13µM*,-2,-11%,-11%
CN(C(=O)NC(=O)C1=C(N2CCOCC2)/C(=C/c2ccccc2)CC1)S(C)(=O)=O,-1%,35µM*,4,-18%,71%
O=C(/C=C/c1ccco1)N(Cc1cccc(Br)c1)C1CCS(=O)(=O)C1 (stereo not given),.,10µM*,2,11%,9%[57.1 µM]
CC1(C)CC(=O)C2=C(C1)OC(N)=C(C#N)C2C#Cc1ccccc1 (stereo not given),3%,2.5µM*,0,-15%,-3%
CN(CCCN(Cc1ccc(Cl)cc1)c1ccc(Br)cn1)C(=S)NCCCc1cnc[nH]1,.,1%,.,.,-5%
COc1cc([C@@H]2CC(=O)c3c(O)cc(O)cc3O2)ccc1O,.,.,5,.,.
COc1ccc(OC)c(NC(=O)c2nc(S(=O)(=O)Cc3ccccc3F)ncc2Cl)c1,.,?,.,.,14%
O=S(=O)(c1ccc(Cl)cc1)N1CCOCC1,.,7%,.,.,-1%
CC(C)C(=O)Nc1nc2c(ncn2[C@H]2CC(O)[C@@H](CO)O2)c(=O)[nH]1 (stereo not given in full),.,5%,.,.,-5%
Cc1n[nH]c(C)c1N1C(=O)c2cccc3c(N4CCCCCC4)ccc(c23)C1=O,-3%,-22%,-4,25µM*,-13%
Cc1ccc(CCNC(=O)CS(=O)Cc2nc(-c3ccccc3F)oc2C)cc1 (stereo not given),5%,32µM*,0,-4%,2%
CC1(C)Cc2c(C#N)c(N)n(-c3ccccc3)c(=S)c2CO1,2%,3%[57.1 µM],-17,-10%,-5%[57.1 µM]
O=C(CSc1nc2scc(-c3ccco3)c2c(=O)n1-c1ccccc1)NCC1CCCO1 (stereo not given),-2%,45µM*,3,-24%,-5%
COCCNC(=O)CC(=O)N/N=C/c1ccc(C(=O)OC)cc1,-1%,10%[57.1 µM],3,-16%,-5%
O=C1c2ccccc2C(=O)c2c1ccc(C(=O)N1CCCCC1)c2NCCO,-1%,10%[57.1 µM],0,-18%,11%[57.1 µM]
COCCCNC(=O)CC(=O)N/N=C\c1ccc(SC)cc1,2%,-12%,-70*,-11%,5%
Cc1cccc2cc(C#N)c(NCc3ccccc3)nc12,9%,37%,-44*,-26%,27%
Oc1ccc2c(ccc3[nH]cnc32)c1,.,2%[57.1 µM],-8,1%,6%[57.1 µM]
